In PubChem BioAssay:
Activity calls are given as the source filed them. Unless noted, how the calls were made is not given here.

How the values were obtained:
[1] = A549 cell viability effects, profiling panel, calcein-AM fluorescence, 48 h, basal (AID 1162); details: higher = more signal; further: test concentration not given here
[2] = adipocyte viability effects, profiling panel, cell-based, 3T3-L1 adipocytes, calcein-AM fluorescence, 48 h, basal (AID 1163); details: 3T3-L1 adipocytes viability, higher = more signal; further: test concentration not given here
[3] = HepG2 cell viability effects, profiling panel, calcein-AM fluorescence, 48 h, basal (AID 1164); details: higher = more signal; further: test concentration not given here
[4] = MM1S cell viability effects, profiling panel, calcein-AM fluorescence, 48 h, basal (AID 1165); details: higher = more signal;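 further: viability of MM1S multiple myeloma cells under basal unstimulated conditions; test concentration not given here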
[5] = basal RPMI8226 viability, no added stimulus, profiling panel, cell-based, calcein-AM fluorescence, 48 h, PK04 Diversity Set (AID 1166); details: RPMI8226 myeloma viability, higher = more signal;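 further: cells grown under basal conditions without added stimulus; test concentration not given here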
[6] = basal HepG2 mitochondrial membrane potential changes, profiling panel, cell-based, JC-1 fluorescence, 24 h, 100 nL compound (AID 1167); details: higher = more signal; further: test concentration not given here
[7] = basal 3T3-L1 adipocyte mitochondrial potential changes, profiling panel, cell-based, JC-1 fluorescence, 3T3-L1 adipocytes, 24 h, 100 nL compound (AID 1168); details: JC-1 mitochondrial fluorescence, higher = more signal, called active from +8 up or from −8 down; further: test concentration not given here
[8] = basal RPMI8226 mitochondrial membrane potential changes, profiling panel, cell-based, JC-1 fluorescence, 24 h, 100 nL compound (AID 1169); details: RPMI8226 myeloma, JC-1 mitochondrial potential fluorescence, higher = more signal; further: test concentration not given here
[9] = basal MM1S mitochondrial membrane potential changes, profiling panel, cell-based, JC-1 fluorescence, 24 h, 100 nL compound (AID 1170); details: higher = more signal; further: test concentration not given here
[10] = A549 lung cancer cell viability effects, profiling panel, resazurin fluorescence, 24 h, PK04 Diversity Set (AID 1171); details: higher = more signal, called active from +8 up or from −8 down; further: test concentration not given here
[11] = HepG2 liver cancer cell viability effects, profiling panel, resazurin fluorescence, 24 h, PK04 Diversity Set (AID 1172); details: higher = more signal; further: test concentration not given here
[12] = basal S. cerevisiae growth modulation, no modifier, primary screen, OD600, strain BY4716, 24 h, basal condition (AID 1173); details: OD600, 24 h, higher = more signal, called active from +8 up or from −8 down
[13] = MM1S myeloma cell viability, profiling panel, resazurin fluorescence, basal, 24 h, PK04 Diversity Set (AID 1174); details: higher = more signal, called active from +8 up or from −8 down;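 further: MM1S multiple myeloma cell line; test concentration not given here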
[14] = biological target: Dihydroorotate dehydrogenase (quinone), mitochondrial (Plasmodium falciparum (isolate 3D7)) (UniProt Q08210); experiment: PfDHODH enzyme inhibitors, primary screen, biochemical, C-terminal His tag, absorbance 600 nm (AID 1175); details: DCIP absorbance 600 nm, higher = more signal, called active from +8 up or from −8 down;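 further: recombinant parasite enzyme with a five histidine tag at its C terminus; test concentration not given here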
Sequence of Dihydroorotate dehydrogenase (quinone), mitochondrial (Plasmodium falciparum (isolate 3D7)) (Q08210 whole entry, looked up): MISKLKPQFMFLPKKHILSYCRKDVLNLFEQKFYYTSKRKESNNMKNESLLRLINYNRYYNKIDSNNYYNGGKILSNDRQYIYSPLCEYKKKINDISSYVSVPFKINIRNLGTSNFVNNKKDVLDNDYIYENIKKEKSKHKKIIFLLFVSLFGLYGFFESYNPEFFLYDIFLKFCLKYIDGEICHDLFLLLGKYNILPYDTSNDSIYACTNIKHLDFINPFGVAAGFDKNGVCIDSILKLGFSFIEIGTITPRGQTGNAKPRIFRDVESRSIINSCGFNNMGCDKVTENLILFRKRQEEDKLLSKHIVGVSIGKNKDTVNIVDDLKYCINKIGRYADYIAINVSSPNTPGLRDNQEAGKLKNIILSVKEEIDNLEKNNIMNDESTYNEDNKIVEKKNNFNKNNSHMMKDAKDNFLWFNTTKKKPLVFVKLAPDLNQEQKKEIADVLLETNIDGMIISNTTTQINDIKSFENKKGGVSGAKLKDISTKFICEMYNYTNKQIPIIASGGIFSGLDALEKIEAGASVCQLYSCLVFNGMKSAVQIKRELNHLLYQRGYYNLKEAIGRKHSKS

[15] = P. aeruginosa biofilm formation inhibitors, primary screen, strain PAO1, LB-PBS medium, absorbance 600 nm (AID 1176); further: test concentration not given here; details: P. aeruginosa PAO1 growth/biofilm, A600, 12 h; higher = more signal
[16] = S. cerevisiae RM11-1a growth modifiers, primary screen, strain RM11-1a, OD600, basal, 24 h (AID 1177); details: OD600, 24 h, higher = more signal, called active from +8 up or from −8 down;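 further: cultures grown under basal conditions with no added stressor; test concentration not given here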
[17] = E. coli acrAB mutant growth effects, primary screen, E. coli filamentation inducers, strain DRC39, OD650, 24 h (AID 1178); details: higher = more signal, called active from +8 up or from −8 down;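 further: growth measured as culture turbidity by optical density at 650 nm; test concentration not given here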
[18] = E. coli acrAB mutant growth effects, primary screen, E. coli filamentation inducers, strain DRC39, OD650, 48 h (AID 1179);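 further: screen aims at cell division blockers that make cells filament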; details: E. coli DRC39 delta-acrAB growth, higher = more signal, called active from +8 up or from −8 down
[19] = RPMI8226 myeloma cell viability, profiling panel, resazurin fluorescence, basal, 24 h, PK04 Diversity Set (AID 1180); details: higher = more signal;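 further: RPMI8826 multiple myeloma cell line at 5000 cells per well; test concentration not given here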
[20] = biological target: E3 ubiquitin-protein ligase XIAP (Homo sapiens) (UniProt P98170); experiment: XIAP binders, primary screen, biophysical, small-molecule microarray, fluorescence 635 nm (AID 1181); details: small-molecule microarray binding, higher = more signal;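 further: score merges 667 nm emission and signal to noise over triplicate slides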
Sequence of E3 ubiquitin-protein ligase XIAP (Homo sapiens) (P98170 whole entry, looked up): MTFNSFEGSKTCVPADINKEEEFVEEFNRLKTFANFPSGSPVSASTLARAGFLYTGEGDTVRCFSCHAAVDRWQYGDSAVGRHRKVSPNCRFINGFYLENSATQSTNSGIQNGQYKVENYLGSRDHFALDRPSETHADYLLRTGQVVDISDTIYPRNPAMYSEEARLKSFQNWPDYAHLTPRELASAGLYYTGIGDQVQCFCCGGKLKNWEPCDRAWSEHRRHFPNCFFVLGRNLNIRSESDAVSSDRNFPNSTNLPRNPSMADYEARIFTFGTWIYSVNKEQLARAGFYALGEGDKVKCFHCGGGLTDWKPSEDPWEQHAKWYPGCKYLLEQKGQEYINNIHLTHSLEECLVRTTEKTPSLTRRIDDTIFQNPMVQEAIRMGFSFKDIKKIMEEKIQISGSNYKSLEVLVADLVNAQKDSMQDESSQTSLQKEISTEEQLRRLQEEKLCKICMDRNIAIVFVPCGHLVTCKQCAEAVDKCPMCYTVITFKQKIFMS

Row | SMILES | z-score [1] | z-score [2] | z-score [3] | z-score [4] | z-score [5] | z-score [6] | z-score [7] | z-score [8] | z-score [9] | z-score [10] | z-score [11] | z-score [12] | z-score [13] | composite z-score [14] | z-score [15] | z-score [16] | z-score [17] | z-score [18] | z-score [19] | composite z-score [20]
1 | O=C1O[C@H](c2ccccc2)[C@H](c2ccccc2)N2[C@H]1[C@@H](C(=O)N1CCN(c3ncccn3)CC1)[C@]1(C(=O)Nc3ccccc31)[C@H]2c1ccc(OCCO)cc1 | 0.404 | 1.35 | 0.121 | 0.0498 | -2.17 | -0.592 | 1.53 (inactive) | -1.16 | -0.537 | 1.18 (inactive) | 1.42 | 1.4 (inactive) | 0.792 (inactive) | 1.12 (inactive) | 1.55 (inactive) | 1.81 (inactive) | 0.774 (inactive) | 0.0049 (inactive) | 0.368 | 0.109
2 | CCCCCN1CC=CC23O[C@@H]4/C=C\CCCOC(=O)C4[C@H]2C(=O)N(CCCCCCO)[C@@H]3C1=O (stereo not given in full) | 1.26 | 2.1 | 1.54 | 1.37 | 1.97 | 0.482 | -0.462 (inactive) | 0.521 | -1.09 | 0.4 (inactive) | 0.239 | -2.73 (inactive) | 0.972 (inactive) | -2.25 (inactive) | 1.45 (inactive) | -3.12 (inactive) | 0.758 (inactive) | 0.868 (inactive) | 1.42 | 0.147
3 | C=C(COC)C(=O)CC[C@H](OC(C)=O)c1cccc(OCCO)c1 | -0.0614 | 1.55 | -0.116 | -2.94 | -1.07 | -0.331 | 0.715 (inactive) | 1.18 | 0.471 | -1.07 (inactive) | -1.32 | -0.764 (inactive) | -0.854 (inactive) | -0.859 (inactive) | -0.73 (inactive) | -0.496 (inactive) | -1.03 (inactive) | -0.639 (inactive) | -1.27 | 0.0346
4 | C=CC(=C)C1=CCO[C@@H]1[C@H]1CCCN1S(=O)(=O)c1ccccc1[N+](=O)[O-] | -0.387 | 1.19 | 0.324 | -1.69 | -1.07 | 0.248 | -0.736 (inactive) | -0.112 | -0.233 | 0.707 (inactive) | 1.09 | -0.793 (inactive) | -0.22 (inactive) | -0.426 (inactive) | -0.578 (inactive) | 0.223 (inactive) | 0.858 (inactive) | 0.714 (inactive) | 0.187 | -0.119
5 | CC(C)C[C@@H]1NC(=O)[C@H]2C[C@@H](C(=O)NCCCCCNC(=O)CS)[C@@H](c3cccc(OCCO)c3)N2C1=O | 0.546 | -0.206 | -0.158 | -1.11 | -0.768 | -0.0747 | -0.362 (inactive) | 0.565 | 0.975 | 0.276 (inactive) | 0.265 | -0.45 (inactive) | -0.229 (inactive) | 0.0225 (inactive) | 0.326 (inactive) | -0.0734 (inactive) | 0.346 (inactive) | -0.663 (inactive) | -0.492 | 0.379
6 | CCCNC(=O)[C@@]1(c2ccc([N+](=O)[O-])cc2)CC(=O)N(CC23CC4CC(CC(C4)C2)C3)[C@@H]1c1ccc(CO)cc1 | -1.05 | -0.35 | -1.67 | -3.54 | -3.38 | -0.99 | -0.141 (inactive) | -0.769 | -1.05 | -2.9 (inactive) | -1.8 | 1.07 (inactive) | -3.32 (inactive) | -0.225 (inactive) | 0.416 (inactive) | 1.05 (inactive) | -0.421 (inactive) | -0.391 (inactive) | -3.71 | 0.182
7 | CC(C)N1C(=O)C[C@@](C(=O)NCc2ccccc2)(c2ccc([N+](=O)[O-])cc2)[C@H]1c1ccc(CO)cc1 | -0.508 | -0.749 | -0.113 | -0.0234 | -0.0746 | 0.924 | 1.08 (inactive) | -0.744 | 0.301 | 0.0885 (inactive) | 0.222 | -0.228 (inactive) | 0.0372 (inactive) | 0.41 (inactive) | -0.0528 (inactive) | 0.131 (inactive) | 0.531 (inactive) | 1.23 (inactive) | 1.26 | -0.0543
8 | N#Cc1ccc(NN2C(C(O)C3CCCCC3)C=CC3C(=O)N(c4ccccc4)C(=O)C32)cc1 (stereo not given) | -0.669 | -0.515 | 0.595 | -0.185 | -0.32 | -2.19 | -2.17 (inactive) | 0.234 | 0.318 | -0.609 (inactive) | -0.779 | -0.394 (inactive) | -0.668 (inactive) | -0.177 (inactive) | 1.14 (inactive) | -0.28 (inactive) | -0.427 (inactive) | -0.673 (inactive) | -0.848 | 0.262
9 | COc1ccc(NN2C(C(O)c3ccc(OC)c(OCc4ccccc4)c3)C=CC3C(=O)N(C4CCCCC4)C(=O)C32)cc1 (stereo not given) | 0.412 | -0.714 | 0.337 | -0.257 | 0.0417 | 0.348 | 0.353 (inactive) | 0.0161 | -1.33 | 0.817 (inactive) | 1.03 | -1.76 (inactive) | 0.0269 (inactive) | -0.0522 (inactive) | 0.946 (inactive) | -0.221 (inactive) | -0.101 (inactive) | 1.19 (inactive) | 0.0424 | -0.141
10 | Cc1cc(C)cc(N2C(=O)CS(=O)(=O)C2c2cccc([N+](=O)[O-])c2)c1 (stereo not given) | 1.26 | 0.869 | 1.41 | 0.871 | 1.47 | 0.994 | 0.76 (inactive) | -0.327 | -0.744 | -0.913 (inactive) | -0.0507 | -0.658 (inactive) | -0.208 (inactive) | -2.1 (inactive) | -0.407 (inactive) | -0.438 (inactive) | 0.899 (inactive) | 1.04 (inactive) | -0.194 | -0.22
11 | O=C(O)[C@H]1C[C@H]2C(=O)NCC(=O)N2[C@H]1c1ccc(O)cc1 | 1.14 | 0.108 | 0.752 | -2.55 | -0.593 | 2.37 | -0.262 (inactive) | -0.629 | -1.43 | 0.672 (inactive) | 1.46 | -1.25 (inactive) | 0.866 (inactive) | -0.592 (inactive) | 0.0904 (inactive) | -0.804 (inactive) | 1.49 (inactive) | 1.51 (inactive) | 0.839 | -0.211
12 | C=C(COC)C(=O)CC[C@@H](OC(=O)c1cccnc1)c1ccc(CO)o1 | 0.408 | -0.615 | 0.0726 | -0.193 | -0.205 | -0.178 | -0.294 (inactive) | 0.0598 | 0.627 | 0.709 (inactive) | 0.114 | -0.0873 (inactive) | 0.78 (inactive) | -0.604 (inactive) | 0.649 (inactive) | -0.318 (inactive) | 0.831 (inactive) | 0.555 (inactive) | 0.807 | -0.0802
13 | Cc1ccc(S[C@]2(C(=O)NCc3ccccc3)CC(=O)N(Cc3ccccc3)[C@@H]2c2ccc(CO)cc2)cc1 | 0.778 | 0.147 | 0.0772 | -0.195 | -0.615 | -0.452 | 0.645 (inactive) | 0.0195 | -0.172 | -0.114 (inactive) | -0.345 | -0.27 (inactive) | 0.0206 (inactive) | -0.465 (inactive) | 0.429 (inactive) | 0.265 (inactive) | -0.037 (inactive) | -0.472 (inactive) | -0.0925 | -0.121
14 | COc1ccc(C#Cc2ccc3c(c2)[C@]2(C(=O)N3)[C@H](C(=O)NC[C@H](O)c3ccccc3)[C@H]3C(=O)O[C@H](c4ccccc4)[C@H](c4ccccc4)N3[C@@H]2c2ccccc2OCCO)cc1 | -1.86 | 0.0393 | -3.16 | -3.35 | -3.4 | -2.27 | 2.97 (inactive) | -0.865 | -1.7 | -1.58 (inactive) | -1.62 | 1.32 (inactive) | -4.48 (inactive) | -0.0131 (inactive) | 2.4 (inactive) | 2.27 (inactive) | -0.444 (inactive) | -0.849 (inactive) | -5.2 | 0.0297
15 | COC(=O)[C@@]1(Cc2ccccc2N=[N+]=[N-])COC(c2ccc(OCCCO)cc2)=N1 | -0.851 | -1.01 | -0.388 | -3.53 | -2.82 | -0.472 | -0.605 (inactive) | -0.125 | -0.0849 | 0.468 (inactive) | -0.799 | -10.7 (active) | -1.43 (inactive) | 0.215 (inactive) | 0.907 (inactive) | 1.42 (inactive) | -0.993 (inactive) | -1.46 (inactive) | -0.496 | 0.0593
